These results are taken from PubChem BioAssay (NCI).

Structures are written as SMILES. The panel holds about 83,000 compounds, 20% with a hit somewhere; the sample as a whole holds those more often.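 Plates (96-well) were seeded with cells, treated with compound at one concentration, and incubated for 48 hours before percent growth was determined.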 Unmarked numbers belong to inactive results. Calls of active or inactive are those of the source. How the source made its calls: active means growth percent below 10; inactive means the rest.

Some test systems named below: HCT-15 colon; HT29 colon; SNB-75 CNS; SNB-19 CNS; U251 CNS; PC-3 prostate; SK-MEL-5 melanoma; UACC-62 melanoma; LOX IMVI melanoma; SK-MEL-28 melanoma; SK-MEL-2 melanoma; EKVX NSCLC; SN12C renal; UO-31 renal; TK-10 renal; ACHN renal; CAKI-1 renal; CCRF-CEM leukemia; MOLT-4 leukemia; A498 renal.
Assay in all cases: NCI-60 one-dose screen, 48 h (100 = growth as untreated, 0 = no growth, -100 = all killed)
Common to all, as to conditions: 10 µM unless noted

Regarding `N#Cc1c(NC(=O)c2ccccc2I)sc2c1CCCC2`, the growth is 21.5% in the test on HCT-15 colon; 17.4% with HT29 colon; 16.7% in the test on SNB-75 CNS; 39.2% in the test on SNB-19 CNS; 29.7% with U251 CNS; 47.1% in the test on PC-3 prostate. Further, the growth in the test with SK-MEL-5 melanoma is 19.2%; in the test with UACC-62 melanoma, 38%; in the test with LOX IMVI melanoma, 36.8%; in the test on SK-MEL-28 melanoma, 64.1%; with SK-MEL-2 melanoma, 26.4%; with EKVX NSCLC, 48.5%. Further, the growth was 53.5% in the test on SN12C renal; 58.1% with UO-31 renal; 106% with TK-10 renal; 50.9% with ACHN renal; 45% in the test on CAKI-1 renal; 23.7% with CCRF-CEM leukemia. Moreover, the growth in the test on MOLT-4 leukemia is 34.9%.

As to `C=CCOc1cccc(/C=C2\SC(=Nc3ccc(O)cc3)NC2=O)c1`, the growth is 10.1% with HCT-15 colon; 11.7% with HT29 colon; -18.6% (active) in the test with SNB-75 CNS; 30.9% in the test on SNB-19 CNS; 13.1% in the test with U251 CNS; 13.9% with PC-3 prostate. Moreover, the growth is -39% (active) in the test with SK-MEL-5 melanoma; 34.7% in the test on UACC-62 melanoma; 8.94% (active) in the test on LOX IMVI melanoma; 69.7% in the test with SK-MEL-28 melanoma; 40.6% in the test on SK-MEL-2 melanoma; 28.8% in the test on EKVX NSCLC. Moreover, the growth in the test on SN12C renal is 14.9%; in the test with UO-31 renal, 20.7%; with TK-10 renal, 67.7%; in the test with ACHN renal, 24.3%; in the test with CAKI-1 renal, 24.4%; in the test with CCRF-CEM leukemia, 4.85% (active). The growth in the test on MOLT-4 leukemia was 13.4%.

For `CCOC(=O)C1=C(C)NC(SCc2nnc(-c3ccc(Cl)cc3)o2)=NC1c1ccc(Cl)cc1Cl` (stereo unspecified), the growth is 55.3% with HCT-15 colon; 53.1% in the test on HT29 colon; 84.1% in the test on SNB-75 CNS; 72.9% in the test with SNB-19 CNS; 65.3% in the test on U251 CNS; 45.1% with PC-3 prostate. Moreover, the growth is 80.3% in the test on SK-MEL-5 melanoma; 51.6% with UACC-62 melanoma; 58.3% in the test on LOX IMVI melanoma; 101% with SK-MEL-28 melanoma; 60.3% in the test on SK-MEL-2 melanoma; 77.2% in the test on EKVX NSCLC. Also, the growth with SN12C renal is 65.4%; in the test with UO-31 renal, 37.2%; with TK-10 renal, 79.4%; with ACHN renal, 57.7%; in the test on A498 renal, 77.7%; in the test with CCRF-CEM leukemia, 27.4%. For the same compound, the growth in the test with MOLT-4 leukemia is 11.3%.

Consider `CCCCNCC(=O)Nc1ccc(C(=O)OCC)cc1`, for which the growth with HCT-15 colon was 91.5%; in the test with HT29 colon it was 86.7%; in the test on SNB-75 CNS it was 108%; with SNB-19 CNS it was 103%; with U251 CNS it was 101%; in the test on PC-3 prostate, 71.8%. For the same compound, the growth with SK-MEL-5 melanoma was 101%; in the test with UACC-62 melanoma it was 95.3%; with LOX IMVI melanoma it was 103%; in the test on SK-MEL-28 melanoma, 115%; in the test with SK-MEL-2 melanoma, 93%; in the test on EKVX NSCLC, 98.3%. Besides, the growth in the test with SN12C renal was 104%; in the test on UO-31 renal, 91.8%; in the test with TK-10 renal it was 96.1%; in the test on A498 renal it was 101%; with CCRF-CEM leukemia it was 79.4%; with MOLT-4 leukemia, 80.7%.

In the case of `O=C(c1ccccc1)c1ccc(N2C(=O)C3C4c5ccccc5C(/C=C/C(=O)c5ccccn5)(c5ccccc54)C3C2=O)cc1` (stereo unspecified), the growth was -21.7% (active) in the test on HCT-15 colon; 9.38% (active) with HT29 colon; 46.7% with SNB-75 CNS; 28.2% in the test with SNB-19 CNS; 2.15% (active) in the test with U251 CNS; 28.4% in the test with PC-3 prostate. The growth in the test on SK-MEL-5 melanoma is 49.7%; in the test on UACC-62 melanoma, 21%; with LOX IMVI melanoma, -76.6% (active); in the test on SK-MEL-28 melanoma it was 13.4%; with SK-MEL-2 melanoma, 74.7%; in the test with EKVX NSCLC it was 27.9%. Also, the growth in the test with SN12C renal is 11.3%; in the test on UO-31 renal, -37.4% (active); with TK-10 renal, 20.1%; in the test with ACHN renal, -25.4% (active); with CAKI-1 renal, 49.3%; in the test on CCRF-CEM leukemia, 11.1%. In the test with MOLT-4 leukemia, the growth was 16%.

For the compound `Cc1nc(Nc2ccccn2)sc1C(=O)/C=C/c1ccc(Br)cc1`, the growth is 30.4% in the test on HCT-15 colon; 25.9% in the test on HT29 colon; 40.2% in the test on SNB-75 CNS; 69.2% in the test on SNB-19 CNS; 59.8% in the test on U251 CNS; 56.3% with PC-3 prostate. For the same compound, the growth in the test with SK-MEL-5 melanoma was 84.7%; in the test on UACC-62 melanoma, 61.5%; in the test on LOX IMVI melanoma it was 32.2%; with SK-MEL-28 melanoma, 99.6%; with SK-MEL-2 melanoma it was 97.7%; in the test with EKVX NSCLC, 60.4%. Also, the growth is 78.8% with SN12C renal; 49.7% with UO-31 renal; 127% in the test with TK-10 renal; 75.2% in the test with ACHN renal; 53.4% with CAKI-1 renal; 31.1% with CCRF-CEM leukemia. The growth with MOLT-4 leukemia is 80%.

`COc1ccc(-c2nnc(SCC(=O)NC3=NN=C(c4ccccc4)CS3)o2)cc1`: the growth is 106% with HCT-15 colon; 96.1% with HT29 colon; 88.1% in the test with SNB-75 CNS; 90.8% in the test on SNB-19 CNS; 87.2% in the test with U251 CNS; 86.8% in the test with PC-3 prostate. Also, the growth with SK-MEL-5 melanoma was 107%; with UACC-62 melanoma, 95.2%; in the test with LOX IMVI melanoma, 101%; in the test on SK-MEL-28 melanoma it was 109%; in the test on SK-MEL-2 melanoma, 103%; in the test with EKVX NSCLC, 101%. The growth in the test on SN12C renal was 99.8%; in the test on UO-31 renal, 88.1%; with TK-10 renal, 106%; with ACHN renal, 99.6%; in the test with A498 renal, 86.4%; in the test on CCRF-CEM leukemia it was 90.8%. In addition, the growth in the test on MOLT-4 leukemia was 83.9%.

With `O=[N+]([O-])c1ccc(-c2cc3c(Nc4ccc(OCc5cccc(Cl)c5)c(Cl)c4)ncnc3s2)cc1`, the growth with HCT-15 colon is 55.3%; with HT29 colon it was 47.3%; in the test on SNB-75 CNS it was 69.8%; in the test on SNB-19 CNS it was 67.6%; in the test with U251 CNS, 52.8%; with PC-3 prostate, 48%. For the same compound, the growth in the test with SK-MEL-5 melanoma was 97.6%; in the test with UACC-62 melanoma, 78.3%; in the test with LOX IMVI melanoma, 66.4%; with SK-MEL-28 melanoma it was 86.8%; in the test on SK-MEL-2 melanoma it was 79.4%; in the test with EKVX NSCLC, 68.4%. Also, the growth is 85.1% in the test with SN12C renal; 59.9% with UO-31 renal; 70.1% in the test on TK-10 renal; 63.3% in the test on ACHN renal; 72.3% in the test with A498 renal; 52.2% in the test with CCRF-CEM leukemia. Further, the growth in the test on MOLT-4 leukemia was 47.5%.
